Records with an inconclusive call do not appear. Where a call stands in place of a potency, no number is given. Calls of active or inactive are those of the source. Calls follow the shape of the dose curve; as a rule, active = well fitted activation curve with a large enough effect; inconclusive = small, poorly fitted or top-dose-only effect; inactive = no such curve, though single readings can be large or run the other way.
Target: Rap guanine nucleotide exchange factor 3 (Homo sapiens) (UniProt O95398)
Experiment: Confirmatory qHTS for agonist of cAMP-regulated guanine nucleotide exchange factor 3 (EPAC1) (AID 1645881); also: nearly all actives have a fitted effect of over 75% in size;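 as to activation: EPAC1 catalysed release of BODIPY-GDP from Rap1B seen as fluorescence loss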
Details: EPAC1 Rap1B BODIPY-GDP exchange fluorescence; series mostly up to 154 µM
Potency is read from the fitted curve at half-maximal effect.

Sequence of Rap guanine nucleotide exchange factor 3 (Homo sapiens) (O95398 whole entry, looked up): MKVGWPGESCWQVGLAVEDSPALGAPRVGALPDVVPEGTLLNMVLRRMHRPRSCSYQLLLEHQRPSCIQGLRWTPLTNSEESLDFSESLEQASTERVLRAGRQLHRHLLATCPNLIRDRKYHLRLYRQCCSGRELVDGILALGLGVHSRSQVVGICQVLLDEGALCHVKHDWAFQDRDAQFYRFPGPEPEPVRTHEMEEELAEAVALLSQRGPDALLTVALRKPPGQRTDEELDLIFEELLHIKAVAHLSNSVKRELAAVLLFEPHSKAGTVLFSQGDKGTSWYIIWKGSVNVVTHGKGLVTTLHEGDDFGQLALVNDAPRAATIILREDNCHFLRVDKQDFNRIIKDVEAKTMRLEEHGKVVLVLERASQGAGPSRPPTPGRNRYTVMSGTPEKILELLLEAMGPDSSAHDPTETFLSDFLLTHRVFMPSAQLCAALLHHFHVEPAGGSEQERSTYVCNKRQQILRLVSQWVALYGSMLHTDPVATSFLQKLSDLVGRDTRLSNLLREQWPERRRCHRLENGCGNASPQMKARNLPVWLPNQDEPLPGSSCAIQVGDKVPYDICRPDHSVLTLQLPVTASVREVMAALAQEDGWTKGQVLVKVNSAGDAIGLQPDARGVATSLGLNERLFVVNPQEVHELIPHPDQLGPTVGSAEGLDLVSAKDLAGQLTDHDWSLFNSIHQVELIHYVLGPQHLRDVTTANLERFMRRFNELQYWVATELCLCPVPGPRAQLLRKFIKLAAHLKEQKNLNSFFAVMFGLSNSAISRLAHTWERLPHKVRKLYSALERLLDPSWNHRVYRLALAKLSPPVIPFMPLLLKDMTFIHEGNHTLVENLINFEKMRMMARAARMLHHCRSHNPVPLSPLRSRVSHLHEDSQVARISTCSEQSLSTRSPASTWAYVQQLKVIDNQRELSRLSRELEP

| SMILES | Potency |
| --- | --- |
| Cc1ccc(O)c(N=Cc2cc(Cc3ccccc3)cc([N+](=O)[O-])c2O)c1 | inactive |
| CCc1ccc(NC(=O)CSc2nnc(Cc3cccn3C)n2-c2ccc(OC)cc2)cc1 | inactive |
| CN(c1ccc(C(=O)NCc2ccc3c(c2)OCO3)cc1)S(=O)(=O)c1ccccc1 | inactive |
| CS(=O)(=O)Nc1ccc(C2=NN(C(=O)c3cccc(F)c3)C(c3cccs3)C2)cc1 (configuration not stated) | inactive |
| O=[N+]([O-])c1cc(-c2ccccc2)cc([N+](=O)[O-])c1O | inactive |
| O=C1CNC(=O)c2c(nc3n2CCC3)N1 | inactive |
| COc1cc(/C=N/NC(=O)c2ccccn2)ccc1OC(=O)c1ccc(Br)cc1 | inactive |
| COc1ccc(NC(=O)C2=NN(c3ccccc3)C(=O)CC2)cn1 | inactive |
| O=[N+]([O-])c1cc2ccccc2c(O)c1O | inactive |
| CCc1nc2ccc(C(=O)N(C)Cc3ccccc3)cn2c1N(CC)Cc1cccc(Br)c1 | inactive |
| Cc1ccc(S(=O)(=O)N2[C@@H](c3ccc(Br)cc3)C(C(=O)O)=CC[C@H]2c2ccc(C(C)C)cc2)cc1 | inactive |
| COc1ccc(C(C(=O)c2ccccc2)c2ccccc2)cc1 (configuration not stated) | 100 µM (active) |
| COc1ccc(C2=Cc3ccccc3C(CC(=O)C3CC3)N2c2ccc(C#CCCO)cc2)cc1 (configuration not stated) | inactive |
| CC(=O)N1CCc2nc3sc(C(=O)Nc4ccc(Cl)cc4F)c(N)c3c(C(F)(F)F)c2C1 | inactive |
| CCN(CC(=O)Nc1ccccc1C(F)(F)F)C(=O)c1cc2c(s1)CCCCC2 | inactive |
| Cc1ccc2c(c1)C(c1ccccc1)CC(=O)O2 (configuration not stated) | inactive |
| O=C1NC(=Nc2ccccc2Cl)S/C1=C\c1cc([N+](=O)[O-])ccc1O | inactive |
